Menin MLL FP TR: displaces Texas Red mutant MLL peptide from human menin | Menin + Texas Red MLL mutant peptide, fluorescence polarization | Potency, µM (titrated, usually from 61.6 µM), actives largely listed as inhibitors | 270,000 tested, 0.23% active | AID 1768; active = well fitted inhibition curve with a large enough effect in the polarisation, with a control signal flat, not every such curve was filed as active; inconclusive = small, poorly fitted or top-dose-only effect, or effect the other way, or a change in a side signal; inactive = no such curve, though single readings can be large or run the other way; the % refers to the polarisation
Target sequence (O00255 whole entry, looked up): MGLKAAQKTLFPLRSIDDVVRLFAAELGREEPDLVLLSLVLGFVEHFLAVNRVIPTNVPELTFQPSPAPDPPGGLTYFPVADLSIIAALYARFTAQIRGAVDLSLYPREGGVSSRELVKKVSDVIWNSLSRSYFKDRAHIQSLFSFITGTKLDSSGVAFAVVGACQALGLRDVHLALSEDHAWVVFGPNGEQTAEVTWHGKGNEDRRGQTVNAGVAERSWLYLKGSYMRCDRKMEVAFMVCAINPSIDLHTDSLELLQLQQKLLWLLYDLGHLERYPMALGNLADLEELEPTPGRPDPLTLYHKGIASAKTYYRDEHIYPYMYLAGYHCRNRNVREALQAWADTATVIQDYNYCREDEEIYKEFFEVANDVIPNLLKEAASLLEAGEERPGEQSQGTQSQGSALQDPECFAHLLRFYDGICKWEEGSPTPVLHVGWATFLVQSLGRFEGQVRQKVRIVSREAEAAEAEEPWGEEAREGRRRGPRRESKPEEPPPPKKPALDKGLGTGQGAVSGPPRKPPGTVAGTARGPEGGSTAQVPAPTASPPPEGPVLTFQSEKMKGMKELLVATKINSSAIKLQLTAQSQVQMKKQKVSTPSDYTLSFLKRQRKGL
GAA inhib: alpha-glucosidase (human) inhibition. P10253. Potency, µM (top dose mostly 76.9 µM), actives largely listed as inhibitors. purified human GAA, 4-MU-alpha-glucoside fluorescence. 200,000 tested, 0.005% active
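Read-out is 4-methylumbelliferone fluorescence (Ex 365/Em 440 nm) after NaOH/glycine stop at pH 10. Enzyme 4 nM, substrate 400 uM, pH 5.0 citrate buffer, 20 min room temperature; AC50 from Hill-equation concentration-response.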
Menin-MLL FL inh: displaces fluorescein MLL peptide from human menin | Fluorescence polarization, fluorescein-MLL peptide displacement from menin | FP activity change, % at 61.4 µM | 290,000 tested, under 10 active; active = well fitted curve in the direction sought with a large enough effect in the polarisation, not every such curve was filed as active; inconclusive = small, poorly fitted or top-dose-only effect, or effect the other way, or a change in a side signal; inactive = no such curve, though single readings can be large or run the other way; the % refers to the polarisation
GAA glycogen: GAA glycogen-cleavage inhibition or activation; Potency, µM (doses to about 76.4 µM), most hits filed as inhibitors; recombinant GAA, glycogen substrate, Amplex Red glucose oxidase fluorescence; P10253; 300,000 tested, 0.38% active;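 also: the screen sought inhibitors and activators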
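Recombinant human enzyme (4 nM); glycogen substrate; 37 C, 40 min, pH 5.0. Readout: coupled glucose oxidase/Amplex Red fluorescence.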
aGlu spleen mod: lysosomal alpha-glucosidase (human) modulation; P10253; human spleen homogenate, 4-MU-alpha-glucoside fluorescence; Potency, µM (doses to about 79.9 µM), usual class: inhibitors; 240,000 tested, 0.006% active; AID 2112
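Enzyme source: human spleen homogenate, 1 ug/well. Buffer 50 mM citric acid/K phosphate pH 5.0, 0.01% Tween-20. 4-MU-alpha-glucoside 1 mM; 37 C x 40 min; NaOH/glycine stop; fluorescence.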
CXXC DNA block: MLL CXXC-DNA interaction inhibition; 290,000 tested, 0.037% active; MLL-CXXC / FITC-HOXA9 DNA fluorescence polarization; AID 2662; Potency, µM (titrated, usually from 115 µM), hits mostly inhibitors; Q03164; active = well fitted inhibition curve with a large enough effect in the polarisation, with a control signal flat, not every such curve was filed as active; inconclusive = small, poorly fitted or top-dose-only effect, or effect the other way, or a change in a side signal; inactive = no such curve, though single readings can be large or run the other way; the % refers to the polarisation
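Fluorescence polarization: 7 uM MLL-CXXC (stock) preincubated 5 min with compounds, then 50 nM fluorescein-HOX-A9 DNA (stock) added; 30 min ambient. Buffer 50 mM Tris-HCl pH 7.5, 50 mM NaCl, 1 mM DTT, 0.05% BSA.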
MLL CXXC Fl: disrupts human MLL CXXC domain binding to DNA | AID 624160 | MLL CXXC-DNA binding, fluorescein FP | Potency, µM (doses to about 345 µM), hits mostly inhibitors | 200 tested, 70% active | shares compounds with CXXC DNA block; also: nearly all actives have a fitted effect of over 80% in size
MLL CXXC FP-TR: inhibitors of human MLL CXXC domain-DNA interaction, Texas Red format; shares compounds with CXXC DNA block; MLL CXXC-DNA binding, Texas Red fluorescence polarization; Potency, µM (top dose mostly 345 µM), usual class: inhibitors; 200 tested, 40% active; also: nearly all actives have a fitted effect of over 75% in size
MLL CXXC TRF: MLL CXXC-DNA interaction inhibition, HTRF readout; shares compounds with CXXC DNA block; MLL CXXC-DNA binding, HTRF, biochemical; Potency, µM (doses to about 172 µM), hits mostly inhibitors; 210 tested, 30% active; AID 624162; also: nearly all actives have a fitted effect of over 80% in size
Each line names hits and unclear results; the compound was inactive in the other large screens (follow-up assays come after a bar, where shown). Shown are actives, neighbours in structure and some others; about 0.45% of the full set was active somewhere. Unless noted, calls follow the shape of the dose curve; as a rule, active = well fitted curve in the direction sought with a large enough effect; inconclusive = small, poorly fitted or top-dose-only effect, or another doubt; inactive = no such curve, though single readings can be large; an effect the other way counts as inactive or inconclusive.

CCOP(=O)(OCC)O/C(=C/Cl)c1ccc(Cl)cc1Cl	Menin-MLL FL inh inconclusive, CXXC DNA block 63µM (no result: GAA inhib, GAA glycogen, aGlu spleen mod) | MLL CXXC Fl 159µM | MLL CXXC FP-TR inactive | MLL CXXC TRF inactive
O=C(O)CCn1cc(C=C2C(=O)NC(=S)NC2=O)c(-c2cc3ccccc3oc2=O)n1	Menin-MLL FL inh inconclusive
CSC[C@H](NC(=O)COc1cc2c(c3oc(=O)c(C)c(C)c13)CCC(C)(C)O2)C(=O)O	CXXC DNA block inconclusive (no result: GAA inhib, aGlu spleen mod) | MLL CXXC Fl inconclusive | MLL CXXC FP-TR inconclusive | MLL CXXC TRF inactive
CNC(=S)S	none (no result: GAA inhib, GAA glycogen, CXXC DNA block)
O=S(=O)(O)F	none (no result: Menin MLL FP TR, GAA inhib, Menin-MLL FL inh, GAA glycogen, CXXC DNA block)
NC(Cc1cc(O)c(O)cc1O)C(=O)O (stereo not given)	Menin MLL FP TR inconclusive, Menin-MLL FL inh inconclusive, CXXC DNA block inconclusive (no result: GAA inhib, GAA glycogen) | MLL CXXC Fl 18µM | MLL CXXC FP-TR inconclusive | MLL CXXC TRF 31µM
CN1C[C@@H](CO)C=C2c3cccc4[nH]cc(c34)CC21 (stereo not given in full)	Menin-MLL FL inh inconclusive (no result: GAA inhib, GAA glycogen, CXXC DNA block)
N[C@@H](Cc1ccc(O)cc1)C(=O)O	none (no result: GAA inhib, GAA glycogen)
O=C(O)CCn1cc(C=C2C(=O)NC(=S)NC2=O)c(-c2ccccc2)n1	CXXC DNA block 32µM | MLL CXXC Fl 4µM | MLL CXXC FP-TR 89µM | MLL CXXC TRF 6.1µM
C[C@@H]1O[C@@H](O[C@H]2CC[C@@H](O[C@H]3[C@H](O)C[C@H](c4ccc5c(c4O)C(=O)C4=C(C5=O)[C@@]5(O)C(=O)C[C@](C)(O[C@H]6CC[C@H](O[C@H]7C=CC(=O)[C@H](C)O7)[C@H](C)O6)C[C@@]5(O)C=C4)O[C@@H]3C)O[C@H]2C)C=CC1=O	Menin MLL FP TR inconclusive (no result: GAA inhib, GAA glycogen, CXXC DNA block)
COC(=O)[C@H]1[C@@H](c2ccccc2)[C@@]2(c3ccccc3)Oc3ccccc3[C@@]1(O)[C@@H]2O	Menin MLL FP TR inconclusive (no result: GAA inhib, GAA glycogen, CXXC DNA block)
COc1cccc2c1C(=O)c1c(O)c3c(c(O)c1C2=O)C[C@@](O)(C(=O)CO)C[C@@H]3O[C@H]1C[C@H](N)[C@H](OC2CCCCO2)[C@H](C)O1 (stereo not given in full)	Menin MLL FP TR inconclusive, Menin-MLL FL inh inconclusive, CXXC DNA block 63µM (no result: GAA inhib, GAA glycogen, aGlu spleen mod) | MLL CXXC Fl 36µM | MLL CXXC FP-TR 45µM | MLL CXXC TRF inactive
CCOC(=O)CCN(SN(C)C(=O)Oc1cccc2c1OC(C)(C)C2)C(C)C	none (no result: GAA inhib, GAA glycogen, CXXC DNA block)
OC[C@@H](O)[C@H]1O[C@@H]2OC(C(Cl)(Cl)Cl)O[C@H]2[C@H]1O (stereo not given in full)	none (no result: GAA inhib, GAA glycogen, aGlu spleen mod)
CCC(CO)NC(=O)[C@@H]1C=C2c3cccc4[nH]cc(c34)C[C@H]2N(C)C1 (stereo not given in full)	Menin-MLL FL inh inconclusive, CXXC DNA block 35µM (no result: GAA inhib, GAA glycogen) | MLL CXXC Fl 159µM | MLL CXXC FP-TR inconclusive | MLL CXXC TRF inactive
CN1C(=O)C(=Cc2ccccc2OCc2ccc(C(=O)O)cc2)C(=O)N(C)C1=O	CXXC DNA block 20µM | MLL CXXC Fl inconclusive | MLL CXXC FP-TR 142µM | MLL CXXC TRF 61µM
CCn1nc(-c2cccs2)nc2c(=O)n(C)c(=O)nc1-2	Menin MLL FP TR inconclusive, CXXC DNA block inconclusive | MLL CXXC Fl inconclusive | MLL CXXC FP-TR inconclusive | MLL CXXC TRF inactive
COc1ccc(/C=C2/C(=O)NC(=O)N(C3CCCCC3)C2=O)cc1CSc1ccccn1	Menin MLL FP TR inconclusive, CXXC DNA block inconclusive | MLL CXXC Fl 142µM | MLL CXXC FP-TR 142µM | MLL CXXC TRF 77µM
O=C1NC(=O)N(c2ccc3c(c2)OCO3)C(=O)/C1=C\c1ccc(-c2ccccc2C(=O)O)o1	CXXC DNA block 14µM (no result: Menin MLL FP TR) | MLL CXXC Fl 14µM | MLL CXXC FP-TR 45µM | MLL CXXC TRF 19µM
C=CCN1CCC23c4c5ccc(O)c4OC2/C(=N/N=C2\CCC4(O)C6Cc7ccc(O)c8c7C4(CCN6CC=C)C2O8)CCC3(O)C1C5 (stereo not given)	none (no result: Menin MLL FP TR, GAA inhib, Menin-MLL FL inh, GAA glycogen, CXXC DNA block)
CSCC[C@H](NC(=O)[C@H](Cc1ccccc1)NC(=O)CNC(=O)CNC(=O)[C@@H](N)Cc1ccc(O)cc1)C(=O)O	none (no result: Menin MLL FP TR, GAA inhib, Menin-MLL FL inh, GAA glycogen, CXXC DNA block)
COC(=O)Cn1cc(/C=C2\C(=O)NC(=O)N(c3ccc(OC)cc3)C2=O)c2ccccc21	Menin-MLL FL inh inconclusive, CXXC DNA block inconclusive (no result: GAA inhib, aGlu spleen mod)
O=C1NC(=O)N(c2ccc3c(c2)OCO3)C(=O)/C1=C/c1ccc(N2CCCCC2)o1	Menin-MLL FL inh inconclusive, CXXC DNA block inconclusive
O=C(O)c1ccccc1-c1c2cc(Br)c(=O)cc-2oc2[c]([Hg])c(O)c(Br)cc12	Menin MLL FP TR inconclusive, Menin-MLL FL inh inconclusive, CXXC DNA block inconclusive (no result: GAA inhib, GAA glycogen) | MLL CXXC Fl 0.76µM | MLL CXXC FP-TR inactive | MLL CXXC TRF 23µM
Cc1cc(/C=C2\C(=O)NC(=O)N(c3cccc(F)c3)C2=O)c(C)n1-c1cc(C(=O)O)cc(C(=O)O)c1	CXXC DNA block 16µM | MLL CXXC Fl 89µM | MLL CXXC FP-TR inconclusive | MLL CXXC TRF 122µM
Cc1cc(/C=C2\C(=O)NC(=O)N(c3ccc(Br)cc3)C2=O)c(C)n1-c1cc(C(=O)O)cc(C(=O)O)c1	CXXC DNA block 7.9µM (no result: GAA inhib, aGlu spleen mod) | MLL CXXC Fl 18µM | MLL CXXC FP-TR 40µM | MLL CXXC TRF 39µM
O=C(O)Cn1cc(/C=C2\C(=O)NC(=O)N(c3ccc(F)cc3)C2=O)c2ccccc21	Menin-MLL FL inh inconclusive, CXXC DNA block inconclusive (no result: GAA inhib, aGlu spleen mod) | MLL CXXC Fl inconclusive | MLL CXXC FP-TR 89µM | MLL CXXC TRF inconclusive
Cc1cc(OCC(=O)N[C@@H](Cc2ccccc2)C(=O)O)c2c3c(c(=O)oc2c1)CCCC3	none (no result: GAA inhib, aGlu spleen mod)
